According to PubChem BioAssay (NCI):
About 83,000 compounds went through this panel and 20% of them were active in at least one assay; those are over-represented in the sample as a whole.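 48-hour exposure, single concentration, 96-well plates; percent growth endpoint where 0 means no net growth. Active: below 10.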 A number with no mark means an inactive call. Activity calls are given as the source filed them.

These compounds were tested on OVCAR-4 ovarian (assay: NCI-60 one-dose screen, 48 h (100 = growth as untreated, 0 = no growth, -100 = all killed)). Details: 10 µM.

SMILES	growth
COc1ncc(-c2ccc3nccc(C#CCCCCC(=O)NO)c3c2)cc1NS(=O)(=O)c1ccc(F)cc1F	24.9%
CCCCCN(CCCCC)CCCCCCCCN1CCCc2ccccc21	95.9%
CC1Cc2c(Cl)ncnc2N(C)c2ccc(O)cc21 (configuration not stated)	27%
FC(F)(F)c1ccc2c(c1)Sc1ccccc1N2	97%
Cc1ccc2c(n1)C(=O)C(Cl)=C(Nc1ccc(N3CCN(C)CC3)cc1)C2=O	-100% (active)
C1=C[C@H]2O[C@@H]1c1ccc3[nH]ccc3c12	115%
CCOC(=O)c1sc2nc(-c3cc(OC)c(OC)c(OC)c3)nc(N3CCOCC3)c2c1C	19.7%
O=C(CCN1CCCCC1)c1ccc(Cl)cc1	105%
O=C1CC(C(F)(F)F)Cc2nc3ccc(Br)cc3cc21 (configuration not stated)	74.6%
CCOC(=O)CCC[P+](c1ccccc1)(c1ccccc1)c1ccccc1	81.7%
CCC(Br)(CC)C(=O)c1ccc(OCC(=O)O)c(Cl)c1Cl	97.4%
C#C[C@]1(O)CC[C@H]2[C@@H]3CC=C4c5nc(Nc6ccccc6[N+](=O)[O-])sc5CC[C@]4(C)[C@H]3CC[C@@]21C	84.9%
Cc1cc(C)c(O)c(CNCCCNCc2cc(C)cc(C)c2O)c1	88.3%
Nc1nc(Cl)c2ncn(Cc3cc4c(cc3I)OCO4)c2n1	79.7%
CC1(C)OC2[C@@H](CNC(=O)NC(=O)NC(=O)CI)O[C@@H](n3cnc4c(NC(=O)Nc5ccccc5)ncnc43)[C@H]2O1 (some centres not stated)	73.5%
Fc1cc2[nH]ncc2c2c3c(c(-c4cn[nH]c4C(F)(F)F)nc12)C1CCC3C1 (configuration not stated)	35%
CC1Cc2c(Cl)ncnc2N(C)c2ccccc21 (configuration not stated)	21.5%
CCCCCCSc1ncnc2nc[nH]c12	88.4%
COc1cc2c(cc1OC(C)=O)C(=O)CCCC2	95.1%
COc1ccc(CC(C#N)c2ccc(Cl)cc2)cc1 (configuration not stated)	103%
COc1ccc(N(c2nc(-c3ccc([N+](=O)[O-])cc3)cs2)C(C)C)cc1	70%
Fc1cc2[nH]ncc2c2c3c(c(-c4cn[nH]c4)nc12)CCCC3	16.1%
